RE007 growth inh: qHTS Assay for Inhibitors of the HIV-1 protein Vpr; S. pombe RE007 Vpr strain, BacTiter-Glo ATP luminescence, 24 h; Potency, µM (titrated, usually from 92.2 µM), hits mostly inhibitors; 360,000 compounds, 0.21% hits; AID 651644, 2012; active = well fitted falling curve with a large enough effect; inconclusive = small, poorly fitted or top-dose-only effect; inactive = no such curve, though single readings can be large or run the other way; also: nearly all actives have a fitted effect of over 50% in size
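Fission yeast strain RE007, carrying one chromosomally integrated HIV-1 vpr copy, was seeded at OD 0.01 in PMG+AL medium with 23 nL pinned compound. After 24 h at 30 °C and 99% humidity, viability was read by BacTiter-Glo luminescence.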
Tb PYK inh: qHTS of Trypanosoma Brucei Inhibitors; Potency, µM (titrated, usually from 76.8 µM), most hits filed as inhibitors; 410,000 compounds, 0.12% hits; TbPYK enzyme, Kinase-Glo Plus ATP luminescence, 45 min; AID 624173, 2012; also: nearly all actives have a fitted effect of over 50% in size
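Luminescence from Kinase-Glo Plus, added after a 45-minute room-temperature reaction, served as the end-point read-out. The enzyme and substrate were preincubated with compound before ADP (130 uM final) initiated turnover. Concentration-effect curves came from normalized qHTS data.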
AMA1 RON2 block: qHTS for Inhibitors of AMA1-RON; Towards Development of Antimalarial Drug Lead: Primary Screen; Plasmodium falciparum AMA1 (3D7) - RON2 peptide interaction; AlphaScreen AMA1-biotinylated RON2 peptide binding; Potency, µM (highest dose often 58.2 µM), actives largely listed as inhibitors; 360,000 compounds, 0.2% hits; AID 720542, 2013; also: nearly all actives have a fitted effect of over 45% in size
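AMA1 (3D7) with his tag at 25 nM final met compounds first, then biotinylated RON2 peptide at 25 nM; detection used donor plus acceptor beads, 10 µg/mL apiece, read by AlphaScreen after 30 min at room temperature.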
Sm TGR block: qHTS Assay for the Inhibitors of Schistosoma Mansoni Peroxiredoxins; Schistosoma mansoni thioredoxin glutathione reductase (TGR), Q962Y6; purified TGR, DTNB reduction, TNB absorbance 405 nm; Potency, µM (doses to about 114 µM), actives largely listed as inhibitors; 360,000 compounds, 3% hits; AID 485364, 2010; also: nearly all actives have a fitted effect of over 60% in size
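First, TGR (20 nM dispensed) and NADPH were mixed with compound. Second, a 15 min room-temperature incubation followed. Third, further NADPH and then DTNB were added to start the reaction. Finally, TNB absorbance was monitored kinetically.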
LmPK inhibitor: qHTS Assay for Inhibitors of Leishmania Mexicana Pyruvate Kinase (LmPK) | AID 1721, 2009 | 290,000 compounds, 0.37% hits | Potency, µM (series often up to 57.5 µM), usual class: inhibitors | purified LmPK, Kinase-Glo ATP luminescence, 1 h
Target sequence (Q27686 whole entry, looked up): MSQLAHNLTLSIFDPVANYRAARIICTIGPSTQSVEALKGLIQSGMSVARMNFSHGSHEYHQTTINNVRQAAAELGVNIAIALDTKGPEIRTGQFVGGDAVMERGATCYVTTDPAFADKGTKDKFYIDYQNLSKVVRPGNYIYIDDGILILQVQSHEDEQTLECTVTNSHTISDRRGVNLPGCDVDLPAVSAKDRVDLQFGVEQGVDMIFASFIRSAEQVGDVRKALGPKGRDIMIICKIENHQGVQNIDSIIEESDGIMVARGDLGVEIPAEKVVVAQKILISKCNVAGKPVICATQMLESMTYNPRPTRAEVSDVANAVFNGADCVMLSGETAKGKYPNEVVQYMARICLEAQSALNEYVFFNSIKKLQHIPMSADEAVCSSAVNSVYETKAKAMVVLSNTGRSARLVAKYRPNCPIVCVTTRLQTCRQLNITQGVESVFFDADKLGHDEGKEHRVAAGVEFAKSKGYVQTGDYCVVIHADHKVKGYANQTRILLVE
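ATP generated from ADP (0.1 mM) and PEP (0.5 mM) by 0.1 nM LmPK over 1 h at room temperature (pH 7.2 imidazole buffer) was detected by coupled luciferase luminescence. Values were normalized to uninhibited and no-enzyme wells.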
A number is an active result; n = inactive; u = inconclusive; x = no result shown; ! = not active in a repeat; [ ] = another dose, or the depositor's remark. In the library only some 3.2% were active in any assay of this set; here they are far more common. Unless noted, calls follow the shape of the dose curve; as a rule, active = well fitted curve in the direction sought with a large enough effect; inconclusive = small, poorly fitted or top-dose-only effect, or another doubt; inactive = no such curve, though single readings can be large; an effect the other way counts as inactive or inconclusive.

SMILES	RE007 growth inh	Tb PYK inh	AMA1 RON2 block	Sm TGR block	LmPK inhibitor
Cc1ccccc1OCc1nnc(SCc2cc(=O)c3cccc(F)c3[nH]2)n1C	x	n	x	n	x
CN(C)C(=O)c1ccc(N=Nc2c(O)c3ccccc3[nH]c2=O)cc1	18µM	n	n	x	x
Cc1ccc(S(=O)(=O)/N=C2/NC(=O)/C(=C/c3cccnc3)S2)cc1	n	n	n	n	n
Nc1c(C(=O)NCc2ccco2)nnn1Cc1ccccc1	n	n	n	n	n
O=C(C1=C[C@@H]2[C@H]3C(=O)N(c4ccccc4Cl)C(=O)[C@H]3[C@@H](C(=O)c3ccc(Cl)cc3)N2C=C1)c1ccccc1	x	x	x	25µM	n
COCn1c(-c2ccc(OC)cc2)nc2ccccc21	n	n	n	n	22.4µM
c1ccc(-c2cn(C[C@H]3CC[C@H](Cn4cc(-c5ccccn5)nn4)O3)nn2)nc1	n	n	1µM	n	n
O=C(NC1CC1)C1CCN(C2CCN(C(=O)c3c(F)cccc3Cl)CC2)CC1	n	n	n	n	n
CC(C)c1onc(C(=O)NCCc2ccccc2)c1[N+](=O)[O-]	n	n	n	45µM	n
CC(=O)c1ccc(NC(=O)/C=C/c2ccc(C)o2)cc1	x	u	x	11µM	x
Cc1ccc(-c2cn(C[C@H]3CC[C@@H]([C@@H]4CC[C@H](Cn5cc(-c6ccc(C)cc6)nn5)O4)O3)nn2)cc1	n	n	n	n	n
CCOc1ccc(C(C)=O)cc1COC(=O)c1ccccc1C(=O)N(C)Cc1ccccc1	n	n	n	20µM	x
O=C1CC(Nc2ccc(N3CCOCC3)cc2)C(=O)N1Cc1ccccc1 (stereo not drawn)	u	n	n	20µM	n
Cc1ccc2oc3nc(C)c(C(=O)O)cc3c(=O)c2c1	n	u	n	n	16µM
COc1cccc(-n2c(=O)c3c(C)c(C)sc3n(Cc3ccccc3C#N)c2=O)c1	x	n	x	n	x
CC(=O)Nc1ccc(S(=O)(=O)NNc2cccc(C)c2)cc1	n	u	n	14.1µM	n
Cc1ccc(N2CC(C(=O)Nc3ccc(Br)cc3)CC2=O)cc1 (stereo not drawn)	x	n	x	n	x
Cc1ccc(-n2c3c(cc(C(=O)NC4CCSC4=O)c2=O)C(=O)CCC3)cc1 (stereo not drawn)	n	n	n	79µM	n
CC(C)(S)C(=O)NC(CS)C(=O)O (stereo not drawn)	x	n	x	x	x
COc1ccc(-n2nc3c(N4CCCC(C(=O)NCc5ccc(C)cc5)C4)nnc(C)c3c2C)cc1 (stereo not drawn)	x	n	x	n	x
CC(C)OC(=O)c1cn(-c2ccccc2)nc1-c1ccco1	n	u	n	5µM	n
COc1ccc(NC(=O)CCS(=O)(=O)c2cc3c4c(c2)CCN4C(=O)CC3)cc1OC	x	n	x	n	x
C[C@H](NC(=O)OC(C)(C)C)c1nnc(SCc2c(F)cccc2Cl)o1	x	n	x	n	x
COCCCN1C(=O)/C(=C/c2ccc(CNS(=O)(=O)c3ccccc3)o2)C(C(=O)OC)=C1C	n	n	n	11µM	n
Cc1c(Cl)cccc1NS(=O)(=O)c1ccc(-c2cnc(C3CC3)o2)cc1	x	n	x	n	x
SMILES	RE007 growth inh	Tb PYK inh	AMA1 RON2 block	Sm TGR block	LmPK inhibitor
COC(=O)C1=C(C)N(Cc2ccccc2)C(=O)N[C@H]1c1ccco1	n	n	n	x	n[11.5 µM]
CCCSCCCNC(=O)C1CCN(c2nn3cc(-c4ccc(F)cc4)nc3s2)CC1	x	n[15.4 µM]	x	n	x
CC(=O)N1c2ccc(S(=O)(=O)NCc3ccc(Cl)cc3)cc2CC1C (stereo not drawn)	x	n	x	n	x
COc1cc(-c2ccc(Nc3ccccc3C(=O)O)c(OC)c2)ccc1Nc1ccccc1C(=O)O	n	n	18µM	45µM	n
CC(NC(=O)c1cccc(OC2CCN(C3CCN(C)CC3)CC2)c1)c1ccccc1 (stereo not drawn)	n	n	n	14µM	n
COc1ccc(OC)c(C2C(C(=O)c3ccc(C)o3)=C(O)C(=O)N2CCN2CCOCC2)c1 (stereo not drawn)	n	n	n	u	n
CCc1ccc(NC(=O)c2nnn(Cc3cccc(C(F)(F)F)c3)c2N)cc1	x	n	x	n	x
Cc1c(N)nc([C@@H](CC(N)=O)NC[C@H](N)C(N)=O)nc1C(=O)N[C@H](C(=O)N[C@H](C)[C@H](O)[C@H](C)C(=O)N[C@@H](C(=O)NCCc1nc(-c2nc(C(=O)NCCC[S+](C)C)cs2)cs1)[C@H](C)O)[C@H](O[C@@H]1O[C@@H](CO)[C@@H](O)[C@H](O)[C@@H]1O[C@H]1O[C@H](CO)[C@H](O)[C@H](OC(N)=O)[C@@H]1O)c1cnc[nH]1	x	n	x	x	x
O=C(COC(=O)CCN1C(=O)c2cccc([N+](=O)[O-])c2C1=O)NCc1ccccc1	n	n	n	79µM	n
CCc1c(C)sc(NC(NC(C)=O)(C(=O)OC)C(F)(F)F)c1C#N (stereo not drawn)	n	n	n	50µM	n
CCOc1ccc(NC(=O)c2cnccn2)cc1	n	n	n	89µM	n
O=C1CC(N2CCN(c3ccccc3)CC2)C(=O)N1c1cccc(Br)c1 (stereo not drawn)	u	n	n	n	n
CCOC(=O)c1ccc(N2C(=O)CC(N(C)CCc3ccc(OC)c(OC)c3)C2=O)cc1 (stereo not drawn)	4µM	n	n	45µM	n
CCc1ccc(-n2c(=O)c3sc4ccccc4c3n(CC(=O)N3CCCC3)c2=O)cc1	x	n	x	n	x
CC(C)[C@H](NC(=O)OC(C)(C)C)c1nnc(S(=O)(=O)Cc2c(F)cccc2Cl)o1	n	n	n	1µM	n
N#CC1=C(N)OC2=C(CC/C2=C\c2ccccc2)C1c1ccccc1 (stereo not drawn)	n	n	n	11µM	n
O=C(N/N=C/C=C/c1ccco1)/C(=C/c1ccccc1)NC(=O)c1ccccc1	n	n	n	45µM	n
Cc1cccc(Nc2ncnc(N)c2[N+](=O)[O-])n1	n	n	n	n	n
O=C(Cn1c(=O)n(Cc2ccc3c(c2)OCO3)c(=O)c2ccc(C(=O)NC3CCCCC3)cc21)Nc1ccccc1F	x	n	x	n	x
Cc1nc(SCC(=O)NCc2ccco2)c2c(C)c(C)sc2n1	n	n	n	u	n
COC(=O)N/N=C(\C)c1ccco1	n	n	n	n	n
COC(=O)c1c(N2C(=O)CC(Sc3ccccc3C(=O)O)C2=O)sc2c1CCCC2 (stereo not drawn)	n	n	n	2.51µM	n
NS(=O)(=O)c1ccc(CCNC(=O)c2cccc3ccccc23)cc1	n	n	n	n	n
C/C(=N\NC(=O)c1cccs1)c1c(O)cc(C)oc1=O	n	n	n	n	n
CCOc1ccc(CN2CCNC(=O)C2CC(=O)N(C)Cc2nonc2C)cc1 (stereo not drawn)	n	n	n	n	n
CC1=C(C(=O)N2CCOCC2)C(c2ccc(O)cc2)NC(=S)N1 (stereo not drawn)	n	n	n	n	n
CCOc1ccc(C(c2c(O)cc(C)n(Cc3ccco3)c2=O)N2CCN(c3ccccc3)CC2)cc1 (stereo not drawn)	x	n	x	3.55µM	x
Oc1ccc(Cn2ccnc2)c2cccnc12	n	n	n	22.4µM	n
CSc1ccc(CCNC(=O)C2CCN(c3ncnc4c3nc3n4CCCCC3)CC2)cc1	x	n	x	n	x
